An excerpt weighted towards active compounds, which were near 4.6% of everything screened.
TRHR agonist – agonists of human TRH receptor; P34981; TRHR cells, calcium flux fluo-8, FDSS agonist mode; activation, % at 2 µM; 0.18% of 360,000 active; AID 493084; further: 0% is about no effect
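TRHR-expressing cells loaded with fluo-8 calcium dye; 23 nL library compound pin-transferred, kinetic FDSS fluorescence (Ex 480/Em 530) recorded about 180 s for agonist-induced calcium release, before a 10 nM TRH EC20 addition for potentiator mode.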
TRHR PAM – allosteric enhancers of human TRH receptor. TRHR cells, fluo-8 calcium fluorescence, EC20 TRH enhancement. 0.66% of 360,000 active. P34981. enhancement, % at 2 µM; in the data active means enhancement above about 30%; further: 0% is about no effect
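TRHR-expressing cells loaded with fluo-8 calcium dye were read kinetically (ex 480/em 530) during compound addition, then stimulated with an EC20 of TRH (10 nM final). Enhancement of the Gq-mediated intracellular calcium response was scored.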
D1 antagonist – blocks dopamine activation of the human D1 receptor. P21728. HEK293 TREx D1 cells, calcium flux, dopamine EC80; stronger effect = lower value. activity change, negative = inhibition, % at 10 µM. 3.2% of 360,000 active. AID 504652; in the data active means activity change below about -30%; further: on the % scale 0 is the no-effect control and ±100 the full control effect
Target sequence (P21728 whole entry, looked up): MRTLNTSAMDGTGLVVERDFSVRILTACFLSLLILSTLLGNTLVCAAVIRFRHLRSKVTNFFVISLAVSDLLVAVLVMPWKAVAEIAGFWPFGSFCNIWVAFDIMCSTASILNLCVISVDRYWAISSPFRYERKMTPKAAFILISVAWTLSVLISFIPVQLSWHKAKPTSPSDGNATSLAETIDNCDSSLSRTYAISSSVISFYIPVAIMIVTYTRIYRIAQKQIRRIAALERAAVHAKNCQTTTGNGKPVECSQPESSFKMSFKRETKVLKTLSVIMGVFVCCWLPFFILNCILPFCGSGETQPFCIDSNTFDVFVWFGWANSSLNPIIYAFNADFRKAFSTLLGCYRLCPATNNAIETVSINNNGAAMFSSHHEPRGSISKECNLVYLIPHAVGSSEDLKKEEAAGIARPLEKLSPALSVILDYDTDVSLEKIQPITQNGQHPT
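Tetracycline-induced HEK293 T-REx cells with force-coupled D1 receptor were loaded with a no-wash calcium dye. Compound was added after a 10 s baseline and read kinetically for 180 s; EC80 dopamine was then added and calcium flux followed another 180 s.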
D1 agonist – human D1 receptor agonism; P21728; HEK293 T-REx D1 cells, calcium flux, agonist mode; activation, % at 2 µM; 1% of 360,000 active; AID 504660; further: 0% is about no effect
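Tetracycline-induced HEK293 TREx D1 cells, force-coupled to calcium signalling, were dye-loaded with a no-wash calcium kit. Compound was pin-added after a 10 s baseline. Fluorescence was read kinetically at 1 cycle/s for 180 s, with calcium rises flagged as agonism.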
D1 potentiator – potentiators of human D1 dopamine receptor; 0.036% of 360,000 active; potentiation, % at 10 µM; AID 504651; P21728; HEK293 TREx D1 cells, calcium flux, dopamine EC20 potentiation; in the data active means potentiation above about 30%; further: 0% is about no effect
Numbers without * were called inactive; ! = a repeat was not active. Unless noted, no stated cut-off is given here; in the data, active means activation above about 30%; inactive means the rest.

SMILES	TRHR agonist	TRHR PAM	D1 antagonist	D1 agonist	D1 potentiator
Oc1c(Br)cc(Br)cc1CNc1ccc(F)cc1	0	-8	-39*	3	-5
COc1ccc(N2CCN(C(C)C(=O)Nc3nnc(C)s3)CC2)cc1 (stereo unspecified)	1	32*	-3	2	-6
Cc1cc(C(=O)CSc2nc3ccccc3[nH]2)c(C)n1CC1CCCO1 (stereo unspecified)	-1	1	-33*	14	-8
O=C(Nc1ccc(F)c(Cl)c1)Nc1csc2ccccc12	0	-10	-33*	14	-10
O=C(COC(=O)c1cc(=O)[nH]c2ccccc12)c1ccccc1	0	-3	16	1	-1
COc1ccc(Br)cc1/C=c1\sc2nc(-c3ccco3)nn2c1=O	1	-3	-3	4	2
CCSc1nc(C)c(C(C)=O)cc1C#N	0	9	17	1	-4
CC(=O)N1CCc2cc(S(=O)(=O)NC(CC(C)C)C(=O)Nc3cc(C)cc(C)c3)ccc21 (stereo unspecified)	1	-3	3	7	-1
O=C(Cn1cc(SCc2ccc(C(F)(F)F)cc2)c2ccccc21)N1CCOCC1	0	1	7	3	-2
O=C(Nc1ccc2nc3n(c(=O)c2c1)CCCCC3)c1c(F)ccc([N+](=O)[O-])c1F	4	6	-42*	5	-1
CC(C)(C)c1ccc(/C=C/C(=O)Nc2ccc(S(N)(=O)=O)cc2)cc1	-1	8	-14	33*	-2
Cc1c(N=C/C=C2\N(C)c3ccccc3C2(C)C)c(=O)n(-c2ccccc2)n1C	1	-2	5	6	-2
Cc1cc(C)c(C(=O)N(C)CC2CCCN(CCc3ccccc3F)C2)o1 (stereo unspecified)	0	-2	-67*	1	-2
C=CCC1NS(=O)(=O)OC2CCCC12 (stereo unspecified)	0	37*	-15	3	1
CCOc1cc(N(CC)CC)ccc1/C=C(/C#N)c1nc2ccccc2[nH]1	41*	12	5	57*	5
O=C(COC(=O)COc1ccccc1)Nc1cccc([N+](=O)[O-])c1	-1	7	-34*	6	0
CCN1CCc2c(sc(NC(=O)Cc3ccccc3)c2C(N)=O)C1	1	7	-24	6	-2
CCC(=O)Nc1cnc(NC(=O)c2cccc(F)c2)cc1C	1	5	8	8	-6
CC1CCN(CC(O)CN2c3ccccc3Sc3ccccc32)CC1 (stereo unspecified)	1	15	-89*	33*	-9
Cc1cccc(/C=C(\C#N)c2nc3ccccc3c(=O)[nH]2)c1	2	-1	-19	6	-3
CCN(Cc1ccccc1)Cc1nnnn1Cc1ccccc1	0	0	-73*	3	2
COc1ccc(NC(=O)CSC2=Nc3ccccc3C3=NC(CCC(=O)NCc4cccs4)C(=O)N23)cc1 (stereo unspecified)	0	-8	-2	1	-3
COc1cccc(-c2nc(CS(=O)(=O)CC(=O)NCC(C)c3ccccc3)c(C)o2)c1 (stereo unspecified)	-1	11	6	70*	-3
Nc1ccc2c3c(cccc13)C(=O)N(c1ccccc1)C2=O	-1	1	-42*	384*	-6
O=C(CC1SC(N2CCCCC2)=NC1=O)Nc1cccc(C(F)(F)F)c1 (stereo unspecified)	-1	3	-34*	1	-4
SMILES	TRHR agonist	TRHR PAM	D1 antagonist	D1 agonist	D1 potentiator
Cc1cc(C(=O)N2CCCC(N3CCN(Cc4ccc5c(c4)OCO5)CC3)C2)n[nH]1 (stereo unspecified)	0	3	18	2	-6
Cc1ccccc1CC(=O)N1CC(C)OC(C)C1 (stereo unspecified)	0	5	3	2	1
CCOP(=O)(OCC)C(C)(C)NC(=O)Nc1ccc(Cl)c(Cl)c1	0	14	-9	2	-9
COc1ccc(S(=O)(=O)NNC(N)=S)cc1	0	31*	10	2	-1
Cc1nn(Cc2ccccc2Cl)c2sc(C(=O)Nc3ccccc3N3CCOCC3)cc12	0	2	-38*	3	-4
COC(=O)c1cc2oc(C)cc2n1Cc1ccccc1Cl	0	0	-20	3	1
Cc1ccc(S(=O)(=O)N(C)c2ccc(OCc3cccc(C)c3)cc2)cc1	3	-8	12	38*	-1
CCOc1ccc(CN2CCN(Cc3cnc(-c4ccccc4)s3)CC2CCO)cc1 (stereo unspecified)	-1	1	-10	61*	-3
COc1ccc(OCCNS(=O)(=O)c2ccc3oc4ccccc4c3c2)cc1	-1	-12	19	14	-3
O=C(NCCN1CCN(c2ccccc2Cl)CC1)Nc1ccccc1	0	-2	-8	-1	-7
COc1ccc(S(=O)(=O)N2CCCCC2)cc1NC(=O)CCNC(=O)c1ccccc1Cl	-1	-8	-70*	1	-3
Cc1ccccc1CN1CCC(CNc2ncnc3onc(-c4ccc(F)cc4)c23)CC1	-2	36*	19	2	6
O=C(c1ccc(Cn2ccc([N+](=O)[O-])n2)cc1)N1CCN(Cc2ccccc2)CC1	1	-12	-6	2	-3
O=C(CSc1nnc(CNc2ccc(Cl)cc2)n1Cc1ccccc1)NCc1ccco1	4	-5	-32*	6	0
COc1ccc(C(=O)N2CC3(C)CC2CC(C)(C)C3)cc1 (stereo unspecified)	0	-3	-32*	1	-6
O=C1N(Cc2cccc(Cl)c2)C[C@@H]2C[C@@H](c3cccc4cccnc34)N3CCC[C@@]123	2	-12	-9	1	0
Cc1ccc(N(C(C)C(=O)N2CCN(Cc3ccccc3)CC2)S(C)(=O)=O)cc1 (stereo unspecified)	-4	37*	8	13	-1
CC1CCCCC1N(C)C1CCN(C(=O)CNC(=O)/C=C/c2cccc(Cl)c2)CC1 (stereo unspecified)	-1	0	-31*	14	-2
COC(/C(=N/O)c1ccc(Cl)cc1)c1ccccc1 (stereo unspecified)	0	-6	-38*	8	-2
O=C(CSc1n[nH]c(=O)n1C1CC1)Nc1ccccc1	0	2	-7	1	-5
COc1cc(NC(=O)COCc2cc(-c3ccc4c(c3)OCO4)on2)c(OC)cc1Cl	0	3	1	4	0
Cc1ccc(S(=O)(=O)N2CCc3cc(C(=O)Nc4ccc(C)c(C)c4)ccc32)cc1	1	3	-10	0	-1
CC1SC(=NC(=O)C(C)N2C(=O)c3ccccc3C2=O)NC1=O (stereo unspecified)	0	-5	-34*	0	-4
O=C(CSc1ncnc2sccc12)Nc1ccccc1F	-1	-9	-5	2	-2
Cc1ccccc1Cc1ccc(Cl)nn1	0	-1	-44*	1	-5

Screening results as filed in PubChem.
